Several values for one entry are separate records, joined by “and”; a condition that tells them apart may be missing. Equal values may be shown once. In all, about 360,000 compounds went through this assay and about 2,400 (0.67%) were called active.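 The calls were made as follows: active = compounds whose normalised, plate-corrected inhibition of enzyme fluorescence in the single-dose primary screen is 50% or more; inactive = the rest.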 This excerpt belongs to a sample that is enriched for actives.

Fatty acid synthase (Homo sapiens), sequence (P49327 whole entry, looked up, the tested form may be a part): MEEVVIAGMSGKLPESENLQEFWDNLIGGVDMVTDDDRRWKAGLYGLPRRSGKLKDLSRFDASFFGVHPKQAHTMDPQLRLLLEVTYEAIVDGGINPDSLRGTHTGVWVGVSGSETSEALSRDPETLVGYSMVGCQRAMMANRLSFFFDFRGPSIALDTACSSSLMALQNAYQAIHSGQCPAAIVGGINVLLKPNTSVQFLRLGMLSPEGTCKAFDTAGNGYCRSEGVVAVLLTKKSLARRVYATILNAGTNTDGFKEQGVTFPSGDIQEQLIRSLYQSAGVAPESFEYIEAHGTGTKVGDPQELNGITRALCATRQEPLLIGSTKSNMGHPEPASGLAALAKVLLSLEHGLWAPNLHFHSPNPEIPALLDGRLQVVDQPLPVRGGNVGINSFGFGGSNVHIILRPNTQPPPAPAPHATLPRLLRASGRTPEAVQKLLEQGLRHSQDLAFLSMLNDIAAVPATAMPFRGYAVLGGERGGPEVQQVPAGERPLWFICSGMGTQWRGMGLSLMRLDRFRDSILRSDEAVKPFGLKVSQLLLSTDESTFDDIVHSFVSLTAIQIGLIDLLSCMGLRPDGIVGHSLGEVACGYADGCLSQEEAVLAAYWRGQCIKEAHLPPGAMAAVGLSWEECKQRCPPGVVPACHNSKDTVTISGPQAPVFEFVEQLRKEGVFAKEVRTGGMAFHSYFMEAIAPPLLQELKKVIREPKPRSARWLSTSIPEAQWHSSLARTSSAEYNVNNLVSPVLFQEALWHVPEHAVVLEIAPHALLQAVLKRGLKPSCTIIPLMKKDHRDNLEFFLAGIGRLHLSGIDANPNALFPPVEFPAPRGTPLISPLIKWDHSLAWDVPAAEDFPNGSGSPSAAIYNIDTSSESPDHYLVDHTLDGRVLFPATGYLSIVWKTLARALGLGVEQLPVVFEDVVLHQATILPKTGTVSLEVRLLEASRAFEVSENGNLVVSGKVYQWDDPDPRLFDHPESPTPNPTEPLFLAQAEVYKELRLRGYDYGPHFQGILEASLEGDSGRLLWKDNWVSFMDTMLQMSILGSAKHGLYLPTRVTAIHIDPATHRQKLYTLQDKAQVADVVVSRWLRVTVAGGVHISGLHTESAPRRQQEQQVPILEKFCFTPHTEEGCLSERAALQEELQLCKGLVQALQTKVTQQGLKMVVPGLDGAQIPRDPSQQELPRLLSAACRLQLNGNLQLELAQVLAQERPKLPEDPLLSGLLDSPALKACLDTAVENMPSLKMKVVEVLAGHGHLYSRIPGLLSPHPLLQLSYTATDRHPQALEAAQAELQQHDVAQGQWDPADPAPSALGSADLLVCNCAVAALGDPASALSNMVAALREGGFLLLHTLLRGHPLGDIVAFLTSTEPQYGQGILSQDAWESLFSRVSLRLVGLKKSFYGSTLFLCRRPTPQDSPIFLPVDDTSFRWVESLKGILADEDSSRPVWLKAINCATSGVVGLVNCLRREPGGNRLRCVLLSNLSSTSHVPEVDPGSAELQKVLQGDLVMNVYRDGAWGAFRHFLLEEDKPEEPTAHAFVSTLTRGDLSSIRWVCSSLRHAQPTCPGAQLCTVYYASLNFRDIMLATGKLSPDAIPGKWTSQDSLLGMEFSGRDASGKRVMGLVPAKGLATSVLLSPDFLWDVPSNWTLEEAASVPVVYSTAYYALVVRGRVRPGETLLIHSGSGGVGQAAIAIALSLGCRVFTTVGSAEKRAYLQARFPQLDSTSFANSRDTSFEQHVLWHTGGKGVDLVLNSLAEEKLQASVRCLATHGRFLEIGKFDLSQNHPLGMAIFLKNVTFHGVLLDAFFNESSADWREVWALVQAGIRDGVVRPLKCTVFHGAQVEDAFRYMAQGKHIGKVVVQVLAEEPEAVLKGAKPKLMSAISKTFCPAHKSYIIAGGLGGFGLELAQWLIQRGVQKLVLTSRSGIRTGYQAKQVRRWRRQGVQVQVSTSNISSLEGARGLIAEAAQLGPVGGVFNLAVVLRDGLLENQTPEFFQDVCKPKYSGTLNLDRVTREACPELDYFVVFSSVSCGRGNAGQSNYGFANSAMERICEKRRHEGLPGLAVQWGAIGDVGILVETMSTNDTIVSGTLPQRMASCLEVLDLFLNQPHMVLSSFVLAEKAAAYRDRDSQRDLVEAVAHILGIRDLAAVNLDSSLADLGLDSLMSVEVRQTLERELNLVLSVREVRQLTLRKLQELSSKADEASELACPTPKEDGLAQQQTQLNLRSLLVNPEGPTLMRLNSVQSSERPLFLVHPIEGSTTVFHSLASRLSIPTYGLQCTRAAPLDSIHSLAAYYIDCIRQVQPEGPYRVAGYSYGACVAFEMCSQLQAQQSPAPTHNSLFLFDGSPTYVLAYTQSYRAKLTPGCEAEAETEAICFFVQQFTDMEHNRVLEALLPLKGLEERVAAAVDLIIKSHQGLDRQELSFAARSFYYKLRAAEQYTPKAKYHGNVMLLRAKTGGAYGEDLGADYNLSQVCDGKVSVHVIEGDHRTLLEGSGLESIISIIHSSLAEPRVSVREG

This test has as its target Fatty acid synthase (Homo sapiens) (UniProt P49327). As to the kind of experiment: FAS thioesterase domain inhibitors, primary screen, biochemical, fluorescence intensity, uHTS (AID 602261).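 Also: 0% = DMSO with enzyme and 100% = substrate without enzyme.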 The note with it: recombinant FAS-TE, OMFH fluorogenic substrate, fluorescence endpoint; at 15 µM; hits give high values.
The term inhibition denotes the change of the read-out against control, counted positive when it falls. Turning to `CCOC(=O)[C@H]1[C@H]2COc3ccc(OC)cc3[C@@H]2N2C(=O)c3ccc(F)cc3NC(=O)[C@@]12C`, the inhibition is -4.6% (inactive).
As for `CCC(C)(C)NC(=O)c1cc([N+](=O)[O-])ccc1N1CCCCC1`, the figure is 9.2% (inactive).
As for `CC[C@]12c3[nH]c4ccc(OC)cc4c3CCN1C(=O)C(CC(=O)NCc1ccco1)C[C@@H]2C(=O)N1CCN(C(=O)C2CC2)CC1` (stereo partly specified), the inhibition is -7.3% (inactive).
The value for `Cc1nc2c(OCc3ccc(Cl)cc3Cl)cccn2c1N(C)CC1CC1` was 57.2% (active); that for `Cc1ccc2cc3cc(C(=O)N4CCCCCC4)oc3nc2c1` was 77.7% (active); that for `CN(C)CCNc1ccc(-c2n[nH]c(=O)c3ccccc23)cc1[N+](=O)[O-]` was -2.9% (inactive).
As for `CNC(=O)c1[nH]cnc1C(=O)N[C@@H](CC(C)C)C(=O)OC(C)(C)C`, the figure is -5.3% (inactive); as for `Cc1cccc(N2CCC(NCc3c(C(=O)N4CCCCC4)nc4c(C)cccn34)CC2)c1`, -1.6% (inactive); as for `COc1ccc([N+](=O)[O-])cc1N(CC(O)Cn1nnc2ccccc21)S(=O)(=O)c1ccc(C)cc1` (stereo unspecified), 51.1% (active).
As for `CCOC(=O)N1CCN(Cc2nc3c(c(=O)n(C)c(=O)n3C)n2Cc2ccccc2)CC1`, the figure is 4% (inactive); as for `COCCCNCC(=O)Nc1sc(C)c(C)c1C(=O)OC`, -3.7% (inactive).
Consider `CC(=O)c1c(C)[nH]c(C(=O)N2CCN(S(=O)(=O)c3ccc(F)c(F)c3)CC2)c1C`, for which the inhibition was -3.9% (inactive).
As for `O=C(/C=C/c1cccc([N+](=O)[O-])c1)NCCSCc1ccco1`, the figure is 55.4% (active); as for `COc1cc(/C=C(/NC(=O)c2ccc(Cl)cc2Cl)C(=O)O)cc(OC)c1OC`, 0.9% (inactive); as for `CCOC(=O)N1CCN(Cc2nc3cc(NC(C)=O)ccc3n2C)CC1`, -7% (inactive).
The value for `O=C(COC(=O)c1cc([N+](=O)[O-])ccc1NCc1ccccc1)NC1CCCCC1` was 60.7% (active); that for `CCCn1c(SCC(=O)Nc2ccc(C)c(S(=O)(=O)N3CCOCC3)c2)n[nH]c1=O` was -3.3% (inactive); that for `CCOC(=O)c1cnn2c(SC)ncnc12` was -6.9% (inactive).
The value for `CCc1ccc(C(=O)OCC(=O)Nc2cccc(S(=O)(=O)NC3=NCCCCC3)c2)cc1` was 1.8% (inactive).
Consider `COc1ccc(C2CC(c3cccc(OC)c3)=NN2c2ccc(S(N)(=O)=O)cc2)cc1` (stereo unspecified), for which the inhibition was 18.6% (inactive).
As for `O=C(NCc1ccco1)/C(=C/c1cccc([N+](=O)[O-])c1)NC(=O)c1ccco1`, the figure is 38.7% (inactive); as for `COc1cc(C(O)c2nc(-c3cnn(C)c3)cs2)ccc1F` (stereo unspecified), -5.1% (inactive); as for `CCOc1ccc(C(=O)NC2CCN(CC(=O)NCc3cccs3)CC2)cc1`, -3.1% (inactive).
The value for `CCOc1ccc(Br)cc1S(=O)(=O)Nc1ccc(C(=O)OC(C)C(=O)N(C)c2ccccc2)cc1` (stereo unspecified) was 53.8% (active); that for `COc1ccc(-c2nc3cnccn3c2NC2CCCCC2)cc1-c1cccc(Cl)c1` was 32.3% (inactive) and 25.3% (inactive); that for `O=C(NCC1CCCCC1)c1cc(S(=O)(=O)N2CCCCC2)ccc1N1CCOCC1` was 3.8% (inactive).
With `Cc1ccc(C2C(C#N)C(C#N)N3CCCN23)cc1` (stereo unspecified), the inhibition is -18.8% (inactive).
The value for `COc1ccc(-c2nnc(SC(C)C(=O)NC3CC3)o2)cc1` (stereo unspecified) was -5.6% (inactive); that for `COc1ccc(S(=O)(=O)Nc2ccc(F)cc2)c(C)c1C` was 1.1% (inactive).
As for `COc1cc(OC)cc(C(=O)NC2CCN(C(=O)N3c4ccccc4Sc4ccccc43)CC2)c1`, the figure is 38.7% (inactive); as for `CC(C)(C)N1C(=O)[C@H]2[C@@H](c3ccc(Br)cc3)N3C(=O)N(c4cccc(Cl)c4)C(=O)[C@@]3(C)[C@H]2C1=O`, 31.7% (inactive); as for `O=C(/C=C/c1cccc([N+](=O)[O-])c1)N1CCN(Cc2ccccc2)CC1`, 69.8% (active).
The value for `CC(=O)c1cnc(-c2ccccc2)s1` was -1.4% (inactive).
For the compound `Cc1ccc(NC(=O)CSc2nnc(CNC(=O)c3ccccc3F)o2)cc1`, the inhibition was -4.2% (inactive).
The value for `CCOC(=O)N1CCN(Cc2nc3ccc([N+](=O)[O-])cc3c(=O)n2-c2cccc(OC)c2)CC1` was 72.4% (active); that for `CCN(c1ccccc1)S(=O)(=O)c1ccc(C(=O)Nc2ccccc2OC)cc1` was 19.5% (inactive).
In the case of `Cc1cccc(Nc2nc3c(S(=O)(=O)c4ccccc4)nnn3c3ccccc23)c1C`, the inhibition is -3.1% (inactive).
The value for `COc1ccc(-c2ccc(OC(=O)NC3CCS(=O)(=O)C3)cc2)cc1` (stereo unspecified) was -3.8% (inactive); that for `C#CCN(C[C@@H]1[C@@H](OC(=O)NC2CC2)[C@@H](OC(=O)NC2CC2)Cn2c(=O)ccc(=O)n21)S(=O)(=O)c1ccc(C)cc1` was -8% (inactive).
Consider `CC(NC(=O)c1ccco1)c1ccc2c(c1)OCO2` (stereo unspecified), for which the inhibition is -6.5% (inactive).
As to `Cc1ccc(C(=O)N/C(=C/c2cccs2)C(=O)N2CCCCC2)cc1`, the inhibition is -8.4% (inactive).
The value for `Cc1ccc(NC(=O)C(=O)NCC2CCN(C(=O)c3cccc([N+](=O)[O-])c3)CC2)cc1` was 0.8% (inactive); that for `COc1ccc(C2CC(c3ccccc3)=NN2C(=O)c2ccc(Cl)c([N+](=O)[O-])c2)cc1` (stereo unspecified) was 65.8% (active); that for `CCOC(=O)Nc1ccc(S(=O)(=O)N(C)C(C)C)cc1` was -3.7% (inactive).
As for `COc1cccc(-n2nc(C(=O)N3CCN(Cc4ccccc4)CC3)c3ccccc3c2=O)c1`, the figure is 3.5% (inactive); as for `CCN(CC)S(=O)(=O)c1ccc2[nH]c(=O)cc(C(=O)N(C)C3CCS(=O)(=O)C3)c2c1` (stereo unspecified), 0% (inactive); as for `O=C(c1ccc2c(c1)N(Cc1ccc(F)cc1)C(=O)c1ccccc1S2(=O)=O)N1CCN(c2ccccn2)CC1`, 56.9% (active).
The value for `Cc1cc(C)c2nc(-c3cccnc3)cc(C(=O)Nc3ccc(S(=O)(=O)Nc4onc(C)c4C)cc3)c2c1` was -0.1% (inactive); that for `O=C1N(c2ccc(Cl)cc2)C(c2ccc(Cl)cc2)N2CCCN12` (stereo unspecified) was 21.3% (inactive).
As for `COc1ccc(-c2csc3nc(-c4ccccc4F)oc(=O)c23)cc1OC`, the inhibition was 65.3% (active).
As for `Cn1c(=O)[nH]c(=O)c2c1nc(NCCCn1ccnc1)n2Cc1cccc(Br)c1`, the figure is -2.6% (inactive); as for `COCc1c(N)c(C)nc(Cl)c1C#N`, -5.4% (inactive); as for `CCc1cc(CNC(=O)CC2C(=O)NCCN2Cc2ccccc2C(F)(F)F)on1` (stereo unspecified), -2.9% (inactive).
The value for `O=C(CP(=O)(c1ccccc1)c1ccccc1)N1CCOCC1` was -3.5% (inactive).
As to `CC(c1ccco1)N(C(=O)COc1ccccc1[N+](=O)[O-])c1ccccn1` (stereo unspecified), the inhibition is 6.4% (inactive).
On to `Cc1ccccc1CSc1nnc(-c2ccccn2)n1N`, for which the inhibition is -5.3% (inactive).
The value for `Cc1ccc(-c2noc(CSc3nnc(-c4cccs4)n3C)n2)cc1` was -14.2% (inactive); that for `Cc1ccc(N2C(=O)C3N=NN(CC(=O)N4N=C(c5cccc6ccccc56)CC4c4ccccc4)C3C2=O)cc1` (stereo unspecified) was 83.2% (active).
As for `O=S1(=O)N=C(N(CCO)/N=C/c2ccccc2F)c2ccccc21`, the figure is 0.1% (inactive); as for `O=C(c1cccc(Cl)c1)N1CCN(Cc2ccccc2)CC1`, -4.7% (inactive).
As for `COc1cc(OC)cc(-c2cc3nc(C4CCN(C(=O)OC(C)(C)C)CC4)cc(=O)n3[nH]2)c1`, the figure is -5.7% (inactive); as for `COc1ccc(S(=O)(=O)N2CCOCC2)cc1NC(=O)COc1ccccc1`, 2.1% (inactive).
Consider `Cc1ccc(C)c(S(=O)(=O)Nc2cccc(-n3cnnn3)c2)c1`, for which the inhibition was 4.5% (inactive).
Regarding `NS(=O)(=O)c1ccc(N=Cc2ccc(Br)s2)cc1`, the inhibition was -8.2% (inactive).
As for `CC/C(Cc1ccccc1)=N/NC(=O)CCn1nnc2ccccc21`, the figure is -8.1% (inactive); as for `O=S(=O)(Nc1cccc(Oc2ccc(Cl)cc2)n1)c1ccc(F)cc1`, 8.1% (inactive).
In the case of `COc1cc(/C=C/C(=O)Nc2ccc(OC)c(S(=O)(=O)N3CCOCC3)c2)ccc1OCC#N`, the inhibition is -0.4% (inactive).
As for `Cc1c(C(=O)N2CCCC2)c(S(=O)(=O)NCC(C)c2ccccc2)c(C)n1C` (stereo unspecified), the figure is 2.1% (inactive).
On to `Cc1ccc(NC2(C#N)C(=O)Nc3ccccc32)cc1` (stereo unspecified), for which the inhibition was -3.6% (inactive).
As for `COc1ccc(-c2cc(=O)oc3cc(OCC(=O)N(C)C4CCS(=O)(=O)C4)ccc23)cc1` (stereo unspecified), the figure is -3.1% (inactive); as for `COc1cc(S(=O)(=O)N2CCOCC2)ccc1NC(=O)COc1ccc(N(C)S(=O)(=O)c2ccc(C)cc2)cc1`, 76.5% (active).
As for `CCOC(=O)Cn1nnnc1C`, the figure is -1.8% (inactive); as for `COc1ccc(CCCNC(=O)C2Cc3c(-c4cccc(C(N)=O)c4)ccnc3O2)cc1` (stereo unspecified), 1.7% (inactive); as for `O=C(NCCN1CCOC1=O)C1CCC(=O)N(CCc2ccc(Cl)cc2)C1` (stereo unspecified), 0.7% (inactive).
The value for `Nc1nnnn1/N=C/c1cc([N+](=O)[O-])ccc1O` was -3.3% (inactive).
As for `O=C(Nc1cccc(S(=O)(=O)Nc2ccc(Cl)cc2)c1)c1ccc2c(c1)OCCO2`, the inhibition is 54% (active).
With `COC(=O)c1sc2[nH]c(=S)n(N)c(=O)c2c1C`, the inhibition was -6.3% (inactive).
For `O=C1[C@H]2[C@@H](c3ccc(Cl)cc3)N3C(=O)N(c4cccc(F)c4)C(=O)[C@@]3(Cc3ccccc3)[C@H]2C(=O)N1C1CCCCC1`, the inhibition is 92.2% (active).
As for `Nc1ccc(SCCN2C(=O)c3ccccc3C2=O)cc1`, the figure is -1.7% (inactive).
The value for `C=CCSc1nsc(NC(=O)Nc2cccc(C(C)=O)c2)n1` was 3.9% (inactive); that for `COc1ccc([N+](=O)[O-])cc1N(CC(O)CN(CC(C)C)CC(C)C)S(=O)(=O)c1ccc(C)cc1` (stereo unspecified) was 32.7% (inactive); that for `COc1ccc(NS(=O)(=O)c2ccc(N3CCOCC3)c(NC(=O)/C=C/C(=O)O)c2)cc1` was -5.8% (inactive).
The value for `C#CCN(C[C@H]1[C@H](OC(=O)NC2CCCC2)[C@H](OC(=O)NC2CCCC2)C[C@H]2C(=O)N(c3ccccc3)C(=O)[C@@H]12)S(=O)(=O)c1ccc(C)cc1` was 69.1% (active).
Take `CCOC(=O)c1ccc(COC(=O)CCc2nc(-c3ccccc3)c(-c3ccccc3)o2)cc1`: the inhibition is 26.3% (inactive).
The value for `Cc1ccc(N2C(=O)C3C(c4ccccc4)(C2=O)C3(c2ccccc2)c2ccccc2)cc1` (stereo unspecified) was 80.8% (active).
Turning to `Cc1cccc(NC(=O)C(C)N2C(=O)C3C4CC(C(Br)C4Br)C3C2=O)c1` (stereo unspecified), the inhibition was 20.5% (inactive).

(Values after PubChem BioAssay AID602261 (Sanford-Burnham Center for Chemical Genomics, 2012).)
